Assay results from the supplement of paper PMC12350171.
Structures can show the parent of a compound that is named as a salt. A number with no mark means an inactive call.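 Rule for the calls: active = AUC significantly below DMSO controls by Student t-fit with adjusted P under 0.01; inactive = not significantly reduced.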

Each molecule was assayed on Haemophilus parainfluenzae (assay: growth AUC normalised to DMSO control (fraction of control); higher = less growth inhibition, active = hit call of the paper). Details: 20 µM.
Method in brief: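 Hemin and NAD were added to the medium for Haemophilus parainfluenzae. All pathogens, after two anaerobic passages, were inoculated at a starting OD578 of 0.01 into pre-reduced mGAM plates with 20 μM compound and 1% DMSO under breathable seals, and OD578 was read hourly for 24 h in three biological replicates. AUC of each growth curve was obtained with the trapezoidal rule up to the exponential-to-stationary transition and normalised to DMSO controls from the same plate.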
For CC(=O)Nc1nnc(S(N)(=O)=O)s1 [Acetazolamide], the “growth AUC normalised to DMSO control” value was 0.959. For COc1ccc(Cl)cc1C(=O)NCCc1ccc(S(=O)(=O)NC(=O)NC2CCCCC2)cc1 [Glibenclamide], the “growth AUC normalised to DMSO control” value was 0.952. With C[C@]12C=CC(=O)C=C1CC[C@@H]1[C@@H]2[C@@H](O)C[C@@]2(C)[C@H]1CC[C@]2(O)C(=O)CO [Prednisolone] the “growth AUC normalised to DMSO control” value was 0.935. For CC(N/C(=N\C#N)Nc1ccncc1)C(C)(C)C (configuration not stated) [Pinacidil monohydrate], the “growth AUC normalised to DMSO control” value was 1. In the case of O=C(O)c1ccccc1OP(=O)(O)O [Fosfosal], the “growth AUC normalised to DMSO control” value is reported as 0.998. With Nc1nc(=O)c2c([nH]1)NC[C@@H](CNc1ccc(C(=O)N[C@@H](CCC(=O)O)C(=O)O)cc1)N2C=O [Folinic acid calcium salt] the “growth AUC normalised to DMSO control” value was 1. O=c1[nH]c(=O)n([C@H]2C[C@H](O)[C@@H](CO)O2)cc1I [Idoxuridine] was tested, and the “growth AUC normalised to DMSO control” value was 0.942. With CCN1CCC[C@H]1CNC(=O)c1c(OC)ccc(Br)c1OC [Remoxipride hydrochloride] the “growth AUC normalised to DMSO control” value was 1.04. Cc1cc2c(s1)Nc1ccccc1N=C2N1CCN(C)CC1 [Olanzapine] was tested, and the “growth AUC normalised to DMSO control” value was 1.02. With COc1ccc(C(=O)NCc2cccnc2)cc1C(=O)NCc1cccnc1 [Picotamide monohydrate] the “growth AUC normalised to DMSO control” value was 0.997. With CC(C)(O)c1ccccc1CC[C@@H](SCC1(CC(=O)O)CC1)c1cccc(/C=C/c2ccc3ccc(Cl)cc3n2)c1 [Montelukast] the “growth AUC normalised to DMSO control” value was 0.964. With NS(=O)(=O)c1cc2c(cc1C(F)(F)F)NCNS2(=O)=O [Hydroflumethiazide] the “growth AUC normalised to DMSO control” value was 0.991. For CN1C(C(=O)Nc2ccccn2)=C(O)c2sccc2S1(=O)=O [Tenoxicam], the “growth AUC normalised to DMSO control” value was 0.948. With NS(=O)(=O)c1cc(C(=O)O)c(NCc2ccco2)cc1Cl [Furosemide] the “growth AUC normalised to DMSO control” value was 1. For Cc1ccc(N(CC2=NCCN2)c2cccc(O)c2)cc1 [Phentolamine hydrochloride], the “growth AUC normalised to DMSO control” value was 1.05. For C#C[C@]1(O)CC[C@H]2[C@@H]3CCc4cc(OC)ccc4[C@H]3CC[C@@]21C [Mestranol], the “growth AUC normalised to DMSO control” value was 1.02. In the case of CCN(CC)CCOC(=O)c1ccc(N)cc1 [Procaine hydrochloride], the “growth AUC normalised to DMSO control” value is reported as 1. For CCCCc1oc2ccccc2c1C(=O)c1cc(I)c(OCCN(CC)CC)c(I)c1 [Amiodarone hydrochloride], the “growth AUC normalised to DMSO control” value was 0.96. For NC(=O)OCC(O)COc1ccc(Cl)cc1 (configuration not stated) [Chlorphensin carbamate], the “growth AUC normalised to DMSO control” value was 1.01. CCOC(=O)[C@H](CCc1ccccc1)N[C@@H](C)C(=O)N1CCC[C@H]1C(=O)O [Enalapril maleate] was tested, and the “growth AUC normalised to DMSO control” value was 1.03. CC(C)(CO)[C@@H](O)C(=O)NCCCO [(D)-Panthenol] was tested, and the “growth AUC normalised to DMSO control” value was 0.991. COc1ccc(C(=O)c2ccccc2O)c(O)c1 [Dioxybenzone] was tested, and the “growth AUC normalised to DMSO control” value was 0.992. CC[C@]12CCCN3CCc4c(n(c5ccccc45)[C@@](O)(C(=O)OC)C1)[C@@H]32 [Vincamine] was tested, and the “growth AUC normalised to DMSO control” value was 0.98. For CC(C)NCC(O)COc1ccc(CCOCC2CC2)cc1 (configuration not stated) [Betaxolol hydrochloride], the “growth AUC normalised to DMSO control” value was 0.988. In the case of Nc1ccc(O)c(C(=O)O)c1 [Mesalamine], the “growth AUC normalised to DMSO control” value is reported as 1.05. In the case of CC(C)NCC(O)c1ccc(O)c(O)c1 (single isomer, unassigned; (+)) [(+) Isoproterenol-(+)-bitartrate salt], the “growth AUC normalised to DMSO control” value is reported as 1.02. With NS(=O)(=O)Cc1noc2ccccc12 [Zonisamide] the “growth AUC normalised to DMSO control” value was 0.981. CCc1nn(CCCN2CCN(c3cccc(Cl)c3)CC2)c(=O)n1CCOc1ccccc1 [Nefazodone hydrochloride] was tested, and the “growth AUC normalised to DMSO control” value was 0.942. With CC/C(=C(/CC)c1ccc(O)cc1)c1ccc(O)cc1 [Diethylstilbestrol] the “growth AUC normalised to DMSO control” value was 1.01. With COc1cc([C@@H]2c3cc4c(cc3[C@@H](O[C@@H]3O[C@@H]5CO[C@@H](C)O[C@H]5[C@H](O)[C@H]3O)[C@H]3COC(=O)[C@H]23)OCO4)cc(OC)c1O [Etoposide] the “growth AUC normalised to DMSO control” value was 1.03. For Cc1cc(C(=O)NNCc2ccccc2)no1 [Isocarboxazid], the “growth AUC normalised to DMSO control” value was 1.06. For CN(C)CCN(Cc1cccs1)c1ccccn1 [Methapyrilene hydrochloride], the “growth AUC normalised to DMSO control” value was 0.983.
